Screening results (PubChem BioAssay)
Methyltransferases: Primary Screen for Target Class Profiling of Small Molecule Inhibitors of Methyltransferases. purified enzyme, MTase-Glo SAH luminescence; stronger effect = lower value. calls only at 40 µM. 3.9% of 25,000 active. AID 1745853, 2022; call rule not given here
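Each enzyme was reacted with SAM and its substrate, with compounds tested once at 40 uM; SAH formed was read by MTase-Glo luminescence.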
MTase-Glo ctr: counter-screen for methyltransferase inhibitors: coupling enzymes without methyltransferase. shares compounds with Methyltransferases. MTase-Glo coupled enzymes, SAH conversion luminescence, no MTase. Potency, µM (doses to about 57.3 µM), for the others: at the top dose activity change, negative = inhibition, actives largely listed as inhibitors. 6% of 180 active; active = well fitted inhibition curve with a large enough effect; note: potency is the fitted concentration of half-maximal effect
Active calls of the source: *; i = inactive; ? = inconclusive; + = active, no number; [ ] = another dose, or the depositor's remark. This excerpt belongs to a sample that is enriched for hits. % is set by controls: 0 for no effect and ±100 for the full control effect.

SMILES	Methyltransferases	others
CCOc1ccc(N2C(=O)c3cc(C(=O)OC)nn3CC2(C)C(=O)NC2CCCCCC2)cc1 (stereo not drawn)	i
CCCn1c(=O)c2ccc(C(=O)NC(C)CC)cc2n2c(=O)n(CC(=O)Nc3ccccc3C)nc12 (stereo not drawn)	i
Cc1c(Cl)cccc1N1C(=O)c2cc(C3CC3)nn2CC1(C)C(=O)NC1CCCCCC1 (stereo not drawn)	i
CCNc1nccc(N2CCC(CC(=O)NCC(C)C)CC2)n1	+	MTase-Glo ctr=-0.3%
COC(=O)N1CCC(n2ncc3c(N4CCOCC4)nc(-c4ccc(NC(=O)NC5CC5)cc4)nc32)CC1	i
COc1ccc2[nH]c(CNc3cc(C4CC(N)C4)nc(C)n3)cc2c1 (stereo not drawn)	+	MTase-Glo ctr=-1.0%
CC1(C(=O)NC2CCCCC2)Cn2nc(-c3cccs3)cc2C(=O)N1c1ccc(F)cc1 (stereo not drawn)	i
COc1ccc(Cn2c(=O)c3ccccc3n3c(-c4ccc(OC)c(OC)c4)nnc23)cc1	i
COc1cccc(-c2ccccc2NC(=O)C2CCN(CC=C(C)C)CC2)c1	+	MTase-Glo ctr=-4.2%
O=C(c1nnc(COc2ccc3c(c2)OCO3)n1Cc1ccccc1)N1CCC[C@@H]1c1ccc(Br)cc1	i
c1ccc(CO[C@H]2COCCN(c3nc4ccccc4o3)C2)cc1	+	MTase-Glo ctr=-3.9%[85.7 µM]
c1ccc(Nc2cc3c(cn2)NCCN(Cc2ccccn2)C3)cc1	i
COCCn1ccc2c(C3=CCOCC3)nc(-c3cccc4[nH]ccc34)cc21	+	MTase-Glo ctr=-5.9%[85.7 µM]
CCOc1ccc(-c2ccnc(NC[C@@H]3CCCO3)n2)cc1C(=O)O	i
Cn1cc(-c2ccncc2)cc1C(=O)N1CCN(c2ccc(F)cc2)CC1	i
Cc1ccccc1Cn1nc2n(Cc3ccc(F)cc3)c(=O)c3ccccc3n2c1=O	i
CCc1cc(C(=O)N2CCC(n3nccc3NC(=O)CCOc3ccccc3)CC2)no1	i
Cc1ccc(Cl)cc1NC(=O)CSc1nnc2n(CCCOC(C)C)c(=O)c3ccccc3n12	i
O=C(N[C@H](C1CCNCC1)C1CC(O)C1)c1ccc2nccnc2c1 (stereo partly drawn)	+	MTase-Glo ctr=3.4%
COCCOC1CCOC2(CCN(C(=O)CCCc3ccccc3)CC2)C1 (stereo not drawn)	i
O=C1CN([S+](=O)([O-])c2ccc(F)cc2)CC(O)CN1Cc1cccs1 (stereo not drawn)	i
COCC(=O)N1CCCN(c2nc3ncccc3o2)CC1	i
Cc1ccc(S(=O)(=O)c2nnn3c2nc(NCCCOC(C)C)c2cc(Cl)ccc23)cc1C	i
CNS(=O)(=O)c1ccc(Cl)c(-c2nnc(-c3ccccc3)o2)c1	i
O=C1N(Cc2ccc(F)c(F)c2)CCCC12CCN(c1nc3ccccc3o1)C2 (stereo not drawn)	i
SMILES	Methyltransferases	others
Cn1ccnc1CN1C(=O)CO[C@H]2CN(C3CCCCC3)C[C@H]21	i
Cc1nc(C2CC23CCN(C(=O)Nc2ccccc2F)CC3)no1 (stereo not drawn)	i
CCOc1ccc(CCNC(=O)CCc2nnc3n(CCCOC(C)C)c(=O)c4ccccc4n23)cc1	i
CCCN1C(=O)c2cc(C(=O)NCCc3cccs3)nn2CC1(C)C(=O)NC1CCCC1 (stereo not drawn)	i
COc1cccc(NC(=O)CCc2nnc3n(CCCOC(C)C)c(=O)c4ccccc4n23)c1	i
CC(C)CC(=O)NCCn1cc(C(=O)O)c(=O)cc1C(O)c1ccccc1 (stereo not drawn)	i
CCCN1C(=O)c2c(C(=O)NCc3cccs3)ncn2CC1(C)C(=O)NCCC(C)C (stereo not drawn)	i
c1ccc(CNc2cc(-c3cc(N4CCCCC4)ncn3)c3cc[nH]c3n2)nc1	+	MTase-Glo ctr=-8.6%
O=C(Cn1ccc2cc(S(=O)(=O)N3CCCCC3)ccc21)NCc1ccccc1	i
CCCn1cnc2c1CN(S(=O)(=O)c1ccc(F)cc1)[C@H](C(=O)OC)C2	i
CC1CCCC(C)N1CCCN1C(=O)c2cc3occc3n2CC1(C)C(=O)NC1CCCCC1 (stereo not drawn)	i
Cc1noc(-c2ccc(C(C)(C)C)cc2)c1C(=O)NCCOc1ccccc1	i
c1ccc(CCN2CCNc3cc(NCc4cccnc4)ncc3C2)cc1	+	MTase-Glo ctr=?
COc1ccc2c(c1)C(CN1CCN(c3ccc4oc(C(=O)O)cc4c3Cl)CC1)=CC(C)(C)CO2	+	MTase-Glo ctr=-6.2%
CC(=C\C(C)O)/C=C(\C)C(=O)CC1CC(CC(N)=O)CC(=O)O1 (stereo not drawn)	i
